Results from PubChem BioAssay (Tox21).
Inconclusive results are not listed. Active and inactive are the calls of the source. Unless noted, calls follow the shape of the dose curve; as a rule, active = well fitted curve in the direction sought with a large enough effect in the repeat runs; inconclusive = weak or mixed curves; inactive = no such curve, though single readings can be large; an effect the other way counts as inactive or inconclusive.

What was measured:
[1] = target: Thyrotropin receptor (Homo sapiens) (UniProt P16473); test: qHTS assay to identify small molecule agonists of the thyroid stimulating hormone receptor (TSHR) signaling pathway (AID 1224843; calls by dose curve; also: nearly all actives have a fitted effect of over 45% in size)
Summary of the method: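 HEK293 cells stably bearing the thyrotropin receptor were plated at 800 cells/well and challenged with compound (30 min, RT). Accumulated cAMP was quantified via cAMP-d2 competing for cryptate-tagged antibody.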

[2] = qHTS assay to identify small molecule agonists of the hypoxia (HIF-1) signaling pathway - cell viability counter screen (AID 1224844; calls by dose curve; also: nearly all actives have a fitted effect of over 50% in size; also: potency is read from the fitted curve at half-maximal effect)
Summary of the method: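 Multiplexed with the HRE beta-lactamase assay, this viability read used CellTiter-Glo luminescence (30 min, RT) on HRE-bla ME-180 cells treated 17 hrs with compounds in 0.5% dialyzed FBS medium.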

[3] = qHTS assay to identify small molecule agonists of H2AX (AID 1224845; active = well fitted activation curve with a large enough effect in the signal ratio in the repeat runs, not every such curve was filed as active; the % refers to the signal ratio)
Summary of the method: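 Phospho-H2AX Ser139 measured by HTRF (ex 320 nm; em 665 and 620 nm) after 24 hr antibody incubation. Compounds, 15 concentrations, 0.76% DMSO, were applied to CHO-K1 cells for 3hr at 37C before lysis.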

[4] = qHTS RealTime-Glo MT Cell Viability Assay in HepG2 cells - 24 hour (AID 1224867); also: nearly all actives have a fitted effect of over 50% in size
Summary of the method: (§1)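 HepG2 cells were seeded at 600 cells/well together with NanoLuc luciferase and a cell-permeant prosubstrate, preincubated 5 h at 37 C/5% CO2, then pin-dosed with compounds in DMSO. Nonlytic luminescence from viable cells was read at each time point.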

[5] = qHTS RealTime-Glo MT Cell Viability Assay in HEK293 cells - 32 hour (AID 1224868); also: nearly all actives have a fitted effect of over 50% in size; also: potency is read from the fitted curve at half-maximal effect
Summary of the method: (§2)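 HEK293 cells were seeded at 600 cells/well together with NanoLuc luciferase and cell-permeant prosubstrate, preincubated 5 h at 37 C/5% CO2, then given compound in DMSO by pintool. Luminescence from viable-cell prosubstrate reduction was read repeatedly over 40 h.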

[6] = A CellTox Green Cytotoxicity Assay to monitor cytotoxicity in HEK293 cells - 0 hour (AID 1224869); also: nearly all actives have a fitted effect of over 50% in size
Summary of the method: (§3)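 Seeding of HEK293 cells together with cytotoxicity dye preceded a 5 h incubation at 37 C/5% CO2. Test compounds in DMSO were then added and fluorescence monitored across 40 h.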

[7] = A CellTox Green Cytotoxicity Assay to monitor cytotoxicity in HEK293 cells - 40 hour (AID 1224871); also: nearly all actives have a fitted effect of over 45% in size; also: potency is read from the fitted curve at half-maximal effect
Summary of the method: as §3

[8] = qHTS RealTime-Glo MT Cell Viability Assay in HEK293 cells - 16 hour (AID 1224872); also: nearly all actives have a fitted effect of over 50% in size; also: potency is read from the fitted curve at half-maximal effect
Summary of the method: as §2

[9] = qHTS RealTime-Glo MT Cell Viability Assay in HepG2 cells - 8 hour (AID 1224873); also: nearly all actives have a fitted effect of over 55% in size
Summary of the method: (§4)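 Real-time viability: cells seeded at 600 per well together with NanoLuc and cell-permeant prosubstrate, compounds added after 5 h incubation. Luminescence tracked at 0, 8, 16, 24, 32 and 40 h of exposure.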

[10] = qHTS RealTime-Glo MT Cell Viability Assay in HEK293 cells - 40 hour (AID 1224874); settings: RealTime-Glo luminescence; max response: active compounds read low; also: nearly all actives have a fitted effect of over 50% in size; also: potency is read from the fitted curve at half-maximal effect
Summary of the method: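 Tox21 screen in HEK293 using RealTime-Glo MT chemistry, with cells and reagent co-dispensed. Luminescence proportional to viable cell number was captured at intervals during 40 h compound exposure at 37 C.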

[11] = A CellTox Green Cytotoxicity Assay to monitor cytotoxicity in HEK293 cells - 24 hour (AID 1224875); also: nearly all actives have a fitted effect of over 45% in size; also: potency is read from the fitted curve at half-maximal effect
Summary of the method: as §3

[12] = A CellTox Green Cytotoxicity Assay to monitor cytotoxicity in HepG2 cells - 16 hour (AID 1224876); also: nearly all actives have a fitted effect of over 45% in size
Summary of the method: (§5)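 Nonlytic assay: viable cells exclude the dye, so fluorescence scales with cell death. HepG2 at 600 cells/well, compounds added after 5 h, signal read across 40 h.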

[13] = qHTS RealTime-Glo MT Cell Viability Assay in HepG2 cells - 32 hour (AID 1224877); also: nearly all actives have a fitted effect of over 55% in size; also: potency is read from the fitted curve at half-maximal effect
Summary of the method: as §1

[14] = A CellTox Green Cytotoxicity Assay to monitor cytotoxicity in HepG2 cells - 40 hour (AID 1224879); also: nearly all actives have a fitted effect of over 40% in size; also: potency is read from the fitted curve at half-maximal effect
Summary of the method: as §5

[15] = qHTS assay to identify small molecule agonists of the hypoxia (HIF-1) signaling pathway (AID 1224846; active = well fitted activation curve with a large enough effect in the signal ratio in the repeat runs, not every such curve was filed as active; the % refers to the signal ratio)
Summary of the method: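 Hypoxia-pathway activation was scored as increased beta-lactamase from an HRE-controlled reporter in ME-180 cells; plated at 2,000 cells per well with 0.5% dialyzed FBS, they were exposed 17 hrs to compounds and then given CCF4-AM.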

[16] = qHTS RealTime-Glo MT Cell Viability Assay in HepG2 cells - 40 hour (AID 1224870); also: nearly all actives have a fitted effect of over 50% in size
Summary of the method: as §4

[17] = A CellTox Green Cytotoxicity Assay to monitor cytotoxicity in HepG2 cells - 24 hour (AID 1224878); also: nearly all actives have a fitted effect of over 45% in size; also: potency is read from the fitted curve at half-maximal effect
Summary of the method: as §5

[18] = qHTS assay to identify small molecule agonists of H2AX - cell viability counter screen (AID 1224847; calls by dose curve; also: top concentration of the series differs between compounds; nearly all actives have a fitted effect of over 30% in size)
Summary of the method: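 Cytotoxicity counter screen in wild-type CHO-K1 cells: a 3 hr compound treatment at 37C across 15 concentrations, followed by CellTiter-Glo luminescence to gauge viable cells.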

[19] = qHTS assay to identify small molecule antagonists of the estrogen related receptor (ERR) signaling pathway from Tox21 library (AID 1224848); also: nearly all actives have a fitted effect of over 50% in size
Summary of the method: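 Reading was by luminescence 30 min after ONE-Glo addition. Before that, ERR cells at 2,000 per well had rested 6 h at 37 C/5% CO2 and then received pin-tooled compounds in DMSO for 18 h at 37 C.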

[20] = qHTS assay to identify small molecule agonists of the estrogen related receptor (ERR) signaling pathway from Tox21 library (AID 1224849; calls by dose curve; also: nearly all actives have a fitted effect of over 15% in size); settings: ERR reporter cell line, ONE-Glo luciferase, 18 h; at 92.4 µM (top of the series) unless noted
Summary of the method: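 Six hours post-seeding at 37 C/5% CO2, ERR cells receive DMSO-solubilised compounds; after 18 h at 37 C, ONE-Glo reagent is applied and luminescence recorded.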
% is scaled to controls: 0 for no effect and ±100 for the full control effect.

Thyrotropin receptor (Homo sapiens), sequence (P16473 whole entry, looked up): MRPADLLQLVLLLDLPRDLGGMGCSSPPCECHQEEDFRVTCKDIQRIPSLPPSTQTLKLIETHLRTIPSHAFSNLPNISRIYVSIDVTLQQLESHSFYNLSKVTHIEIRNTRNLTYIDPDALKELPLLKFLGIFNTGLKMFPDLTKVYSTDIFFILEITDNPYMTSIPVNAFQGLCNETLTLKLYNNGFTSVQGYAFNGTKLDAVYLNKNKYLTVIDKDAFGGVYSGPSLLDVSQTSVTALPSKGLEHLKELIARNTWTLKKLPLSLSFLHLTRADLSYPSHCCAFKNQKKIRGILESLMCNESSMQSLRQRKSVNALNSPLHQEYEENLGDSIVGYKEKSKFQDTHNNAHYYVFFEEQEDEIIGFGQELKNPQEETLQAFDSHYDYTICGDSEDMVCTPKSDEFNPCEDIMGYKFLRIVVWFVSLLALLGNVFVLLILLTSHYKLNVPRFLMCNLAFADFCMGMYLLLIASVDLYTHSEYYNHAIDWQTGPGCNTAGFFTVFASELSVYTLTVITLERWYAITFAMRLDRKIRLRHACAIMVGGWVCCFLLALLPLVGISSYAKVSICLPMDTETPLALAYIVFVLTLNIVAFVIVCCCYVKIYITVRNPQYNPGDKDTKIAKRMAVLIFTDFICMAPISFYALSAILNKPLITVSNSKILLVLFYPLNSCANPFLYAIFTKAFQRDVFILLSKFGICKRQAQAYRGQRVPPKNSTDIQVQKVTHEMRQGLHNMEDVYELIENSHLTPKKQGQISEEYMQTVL

CCSC(=O)N(CC)CC
inactive: Potency [1] | Potency [2] | Potency [3] | Potency [4] | Potency [5] | Potency [6] | Potency [7] | Potency [8] | Potency [9] | max response [10] 0.524% | Potency [11] | Potency [12] | Potency [13] | Potency [14]

O=C(O)c1cccc(C[C@@H]2COc3ccc(OCc4nc5cc(F)ccc5s4)cc3[C@@H]2O)c1
inactive: Potency [1] | Potency [2] | outcome [15] | Potency [4] | Potency [5] | Potency [6] | Potency [16] | Potency [7] | Potency [8] | Potency [9] | max response [10] 4.74% | Potency [11] | Potency [12] | Potency [13] | Potency [17] | Potency [14]

CCNc1nc(N)nc(Cl)n1
inactive: Potency [1] | Potency [2] | outcome [15] | Potency [18] | Potency [19] | activity change, positive = activation [20] 3.57% | Potency [4] | Potency [5] | Potency [6] | Potency [16] | Potency [7] | Potency [8] | Potency [9] | max response [10] 9.34% | Potency [11] | Potency [12] | Potency [13] | Potency [17] | Potency [14]

Cc1cc(CCCOc2c(C)cc(-c3noc(C(F)(F)F)n3)cc2C)on1
inactive: Potency [1] | Potency [2] | outcome [15] | Potency [4] | Potency [6] | Potency [16] | Potency [9] | Potency [11] | Potency [13] | Potency [17] | Potency [14]

CCC1CCC(CCC(=O)O)C1 (centres undefined)
inactive: Potency [1] | Potency [2] | outcome [15] | Potency [18] | Potency [19] | activity change, positive = activation [20] -14.4% | Potency [4] | Potency [5] | Potency [6] | Potency [16] | Potency [7] | Potency [8] | Potency [9] | max response [10] -15.6% | Potency [11] | Potency [13] | Potency [17]

CCCCC(CC)COS(=O)(=O)O (centres undefined)
inactive: Potency [1] | Potency [2] | outcome [15] | Potency [18] | Potency [19] | activity change, positive = activation [20] 3.39% | Potency [4] | Potency [5] | Potency [6] | Potency [16] | Potency [8] | Potency [9] | max response [10] -1.73% | Potency [12] | Potency [13] | Potency [17] | Potency [14]

Cc1cc([N+](=O)[O-])ccc1N
inactive: Potency [1] | Potency [2] | outcome [15] | Potency [18] | Potency [4] | Potency [5] | Potency [6] | Potency [16] | Potency [7] | Potency [8] | Potency [9] | max response [10] -19.2% | Potency [11] | Potency [12] | Potency [13] | Potency [14]

Cc1oc(=O)oc1COC(=O)[C@@H]1N2C(=O)[C@@H](NC(=O)[C@H](N)c3ccccc3)[C@H]2SC1(C)C
inactive: Potency [1] | Potency [2] | outcome [15] | Potency [18] | Potency [19] | activity change, positive = activation [20] 1.21% [at 42.5 µM] | Potency [4] | Potency [5] | Potency [6] | Potency [16] | Potency [7] | Potency [8] | Potency [9] | max response [10] 6.21% | Potency [11] | Potency [12] | Potency [13] | Potency [17] | Potency [14]

Cc1ccc(S(=O)(=O)NC(=O)NC2CCCCC2)cc1
inactive: Potency [1] | Potency [2] | outcome [15] | Potency [18] | Potency [4] | Potency [5] | Potency [6] | Potency [16] | Potency [7] | Potency [8] | Potency [9] | max response [10] 4.44% | Potency [11] | Potency [12] | Potency [13] | Potency [17]

Nc1nc2ccc(OC(F)(F)F)cc2s1
inactive: Potency [1] | Potency [2] | Potency [3] | Potency [18] | Potency [4] | Potency [6] | Potency [16] | Potency [7] | Potency [8] | Potency [9] | Potency [11] | Potency [12] | Potency [13] | Potency [17]

CNS(=O)(=O)c1cc(C(=O)N2CCC(CCN3C4CCC3CC(n3c(C)nc5ccccc53)C4)(c3cccc(F)c3)CC2)c(Cl)cc1F (centres undefined)
inactive: Potency [1] | Potency [3] | Potency [18] | Potency [6] | Potency [7] | Potency [11] | Potency [12] | Potency [17] | Potency [14]
active: Potency [2] 3.89 µM | Potency [5] 5.49 µM | Potency [8] 4.36 µM | Potency [10] 4.36 µM

CCN(CC)CC(=O)Nc1c(C)cccc1C(=O)OC
inactive: Potency [1] | Potency [2] | outcome [15] | Potency [18] | Potency [4] | Potency [5] | Potency [6] | Potency [16] | Potency [7] | Potency [8] | Potency [9] | max response [10] 0.513% | Potency [11] | Potency [12] | Potency [13] | Potency [17] | Potency [14]

CC1C(C)(C)C2=C(C(=O)CCC2)C1(C)C (centres undefined)
inactive: Potency [1] | Potency [2] | outcome [15] | Potency [18] | Potency [19] | activity change, positive = activation [20] -0.756% | Potency [4] | Potency [5] | Potency [6] | Potency [16] | Potency [7] | Potency [8] | Potency [9] | max response [10] -12.9% | Potency [13]

CN1CCCN(C(c2ccccc2)c2ccc(Cl)cc2)CC1 (centres undefined)
inactive: Potency [1] | Potency [3] | activity change, positive = activation [20] -29.3% [at 42.5 µM] | Potency [6] | Potency [8] | Potency [9]
active: Potency [2] 21.3 µM | Potency [7] 26.8 µM | Potency [11] 23.9 µM | Potency [13] 23.9 µM | Potency [17] 23.9 µM | Potency [14] 21.3 µM

CCCCCCCCCCCCCC(=O)OCC(O)CO (centres undefined)
inactive: Potency [1] | Potency [2] | outcome [15] | Potency [18] | Potency [19] | activity change, positive = activation [20] 1.85% | Potency [4] | Potency [5] | Potency [6] | Potency [16] | Potency [7] | Potency [8] | Potency [9] | max response [10] -0.733% | Potency [12] | Potency [13] | Potency [17]

CCOC(=O)Oc1ccc(CCNC(=O)[C@H](CCSC)NC(C)=O)cc1OC(=O)OCC
inactive: Potency [1] | Potency [2] | outcome [15] | Potency [18] | Potency [4] | Potency [5] | Potency [6] | Potency [16] | Potency [7] | Potency [8] | Potency [9] | max response [10] 14.4% | Potency [11] | Potency [12] | Potency [13] | Potency [14]
